Calls of active or inactive are those of the source. No stated cut-off is given here; in the data, active means inhibition above about 65%; inactive means the rest.
What follows are compounds tested on Fam108b (assay: Fam108b inhibition by ABPP, late-stage follow-up, biochemical, gel-based ABPP, recombinant soluble Fam108b, HTS hits, complex proteome (AID 588651;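 further: Fam108b spiked into mouse brain membrane proteome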)). Settings: FP-rhodamine labeling in proteome, at 20 µM, hits give high values.

Row | SMILES | inhibition
1 | O=C(CCCSc1ccccc1)Nc1nc(-c2ccco2)c(-c2ccco2)s1 | 0% (inactive)
2 | Cc1ccc(S(=O)(=O)/N=C2\C=C(Nc3cccc(C(=O)O)c3)C(=O)c3ccccc32)cc1 | 0% (inactive)
3 | Oc1ccc(C=NNc2ccnc3cc(Cl)ccc23)cc1O | 65% (active)
4 | Brc1ccc(-c2csc(Nc3nc(-c4ccc(Br)cc4)cs3)n2)cc1 | 50% (inactive)
5 | O=C(Nc1ccc(-c2csc(Nc3ccc(Cl)cc3)n2)cc1)c1cccc(C(F)(F)F)c1 | 95% (active)
6 | COc1ccc(NC(=S)Nc2ccc3nsnc3c2)cc1 | 0% (inactive)
7 | O=C(Nc1ccc(-c2csc(Nc3cccc(C(F)(F)F)c3)n2)cc1)c1cccc(C(F)(F)F)c1 | 95% (active)
8 | Cc1cc(NN=Cc2c(O)ccc3ccccc23)nc(-c2ccccc2O)n1 | 85% (active)
9 | N=c1oc2cc(O)ccc2cc1C(=O)Nc1ccc(Br)cc1 | 0% (inactive)
10 | CCc1ccc(S(=O)(=O)/N=C2\C=C(Nc3cccc(C(=O)O)c3)C(=O)c3ccccc32)cc1 | 0% (inactive)
11 | CCN(c1ccccc1)S(=O)(=O)c1ccc(NC(=O)c2nc(S(C)(=O)=O)ncc2Cl)cc1 | 0% (inactive)
12 | O=C(Nc1ccc(-c2csc(Nc3ccccc3)n2)cc1)c1cc([N+](=O)[O-])cc(C(F)(F)F)c1 | 60% (inactive)
13 | Cc1ccc(S(=O)(=O)Nc2ccccc2C(=O)Nc2nc(-c3ccc(F)cc3)cs2)cc1 | 40% (inactive)
14 | O=C(Nc1ccc(N2CCCC2)c(S(=O)(=O)Nc2cccc(C(F)(F)F)c2)c1)c1cccs1 | 85% (active)
15 | Oc1ccccc1C1Nc2cccc3cccc(c23)N1 | 0% (inactive)
16 | CCNc1ccc2noc3c2c1C(=O)c1ccccc1-3 | 0% (inactive)
17 | CN(C)S(=O)(=O)c1cccc(NC(=O)COC(=O)c2cc(-c3cccc(Br)c3)nc3ccccc23)c1 | 0% (inactive)

Row | SMILES | inhibition
18 | Oc1ccc(C=NNc2ccnc3cc(Cl)ccc23)c(O)c1O | 20% (inactive)
19 | COc1ccc(S(=O)(=O)/N=C2\C=C(Nc3ccc(O)cc3)C(=O)c3ccccc32)cc1 | 25% (inactive)
20 | O=C(Nc1ccc2[nH]c(=S)sc2c1)Nc1ccccc1F | 20% (inactive)
21 | COc1cc2c(cc1NC(=S)Nc1cccc(C(F)(F)F)c1)oc1ccccc12 | 20% (inactive)
22 | CC1(C)CC(=O)C2=C(C1)c1c(ccc3ccccc13)NC2c1cc([N+](=O)[O-])cc([N+](=O)[O-])c1O (centres undefined) | 50% (inactive)
23 | COc1ccc(/C=C/C(=O)OCC(=O)Nc2cccc(Oc3ccccc3)c2)c(OC)c1 | 30% (inactive)
24 | O=c1oc(-c2ccccc2Cl)nc2ccsc12 | 95% (active)
25 | O=c1ccc2cc3c([nH]c4ccc(Br)cc43)oc-2c1O | 10% (inactive)
26 | O=C(Nc1cccc(C(F)(F)F)c1)Nc1ccc(N2CCCC2)c(S(=O)(=O)Nc2ccccc2Cl)c1 | 98% (active)
27 | COc1cccc2c1C(=O)c1c(O)c3c(c(O)c1C2=O)C[C@@](O)(C(=O)CO)C[C@@H]3O[C@H]1C[C@H](N)[C@H](O)[C@H](C)O1 | 0% (inactive)
28 | Cc1nc2scc(-c3ccccc3)c2c(=O)o1 | 80% (active)
29 | Oc1nc(Nc2cccc(Cl)c2)sc1/C=C1\C=Nc2ccccc21 | 80% (active)
30 | CC1=CC(=O)c2c(O)ccc(O)c2C1=O | 50% (inactive)
31 | Oc1cccc2cc3cccc(O)c3c(O)c12 | 85% (active)
32 | Cc1ccc(-n2c(O)c(/C=N/Nc3ccc(S(=O)(=O)N4CCOCC4)cc3[N+](=O)[O-])c3ccccc3c2=O)c(C)c1 | 40% (inactive)
33 | COc1cc2c(cc1NC(=O)Nc1ccccc1)oc1ccccc12 | 0% (inactive)
34 | Cc1[nH]c2c(C)cccc2c1CCNC(=O)c1ccc2c(c1[N+](=O)[O-])C(=O)c1ccccc1C2=O | 40% (inactive)
